The campaign covered roughly 220,000 compounds. About 830 (0.38%) were called active.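 The calls were made as follows: active = compound inhibiting the enzyme by more than half at any dose during confirmatory dose-response retesting; inconclusive = strong single-dose inhibitors picked by rank but not retested; inactive = the rest.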 Only a sample is shown. Entries with a potency or affinity are not part of this list.
target: Leucine aminopeptidase (Plasmodium falciparum (isolate 3D7)) (UniProt Q8IL11); experiment: P. falciparum M17LAP inhibitors, primary screen, biochemical, fluorogenic H-Leu-NHMec substrate, 1536-well (AID 1619); conditions: recombinant M17LAP, H-Leu-NHMec fluorogenic kinetic assay; at 30 µM; active compounds read high;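 also: plate controls were full reaction with DMSO carrier for no effect and no enzyme background for full effect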
Sequence (Q8IL11 whole entry, looked up): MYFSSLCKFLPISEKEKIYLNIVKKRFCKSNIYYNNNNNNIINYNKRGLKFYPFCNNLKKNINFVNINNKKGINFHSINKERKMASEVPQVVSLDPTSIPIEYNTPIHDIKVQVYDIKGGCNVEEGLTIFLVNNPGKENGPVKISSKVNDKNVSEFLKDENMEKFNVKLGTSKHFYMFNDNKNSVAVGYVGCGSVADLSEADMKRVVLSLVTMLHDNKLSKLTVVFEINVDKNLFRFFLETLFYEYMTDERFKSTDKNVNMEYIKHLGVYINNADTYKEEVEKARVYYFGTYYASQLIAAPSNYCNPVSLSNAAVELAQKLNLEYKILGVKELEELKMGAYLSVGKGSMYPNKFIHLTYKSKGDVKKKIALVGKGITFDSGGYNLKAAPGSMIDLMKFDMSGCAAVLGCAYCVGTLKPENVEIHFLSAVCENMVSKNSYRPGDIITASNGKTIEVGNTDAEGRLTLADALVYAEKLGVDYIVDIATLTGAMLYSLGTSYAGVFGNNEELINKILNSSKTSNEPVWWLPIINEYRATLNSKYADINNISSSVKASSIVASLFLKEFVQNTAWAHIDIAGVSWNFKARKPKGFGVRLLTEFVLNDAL

inhibition, inactive:
C/C(=N/NC(=O)Cn1nc2ccccc2n1)c1ccc(F)cc1 13.8%
CC(C)c1nc(SCC(=O)N2CCCc3ccccc32)c2c(=O)n(C)c(=O)n(C)c2n1 -8.79%
Cc1c(CN2CCC(CO)(CC3CCCCO3)CC2)cnn1C (centres undefined) -3.19%
Cc1ccc(OCC(=O)N2N=C(C(F)(F)F)CC2(O)C(C)(C)C)cc1C (centres undefined) -0.9%
CCCCSc1nc(O)cc(=O)n1CC 16%
CCOC(=O)c1sc(NS(=O)(=O)c2ccccc2)nc1C 23.4%
Cc1ccc(S(=O)(=O)Nc2nc(C)c(C(=O)NN)s2)cc1 18.9%
Cc1ccc(C(=O)Nc2ccc(F)cc2)o1 7.81%
O=C(Nc1ccc2c(c1)OCCO2)C1CC1c1ccccc1 (centres undefined) -1.74%
CC1=C(C)CC(C(=O)Nc2ccc3c(c2)OCO3)C(C(=O)O)C1 (centres undefined) 8.14%
O=C(O)CCCCCNS(=O)(=O)c1ccc2c(c1)OCCO2 -3.71%
O=C(Nc1ccc2c(c1)OCCO2)C1CCC1 -5.9%
O=C(O)CCNc1ccc2c(c1)OCCO2 13.7%
O=C(Nc1ccc2c(c1)OCCO2)NC1CCCCC1 53.6%
O=C(c1cc(-c2ccc(F)cc2)on1)N1CCCc2ccccc21 1.4%
CCCCOCCCNC(=O)C1CCCCC1 -2.13%
C=CCn1cnc2c(nnn2-c2ccc(Cl)cc2)c1=O 1.25%
Cc1c(Cl)cccc1NC(=O)CSC(N)=O 3.23%
Cc1c(Cl)cccc1NC(=O)CSCC(N)=O -1.74%
O=C(CSCc1cc(=O)[nH][nH]1)Nc1ccc(F)cc1 5.96%
CCCCc1ccc(NC(=O)CC(C)=O)cc1 7.92%
O=C(Nc1ccc(F)cc1F)N1CCC(c2nc3ccccc3o2)CC1 2.14%
CCOCCCn1c(=S)[nH]c2cc(C(=O)NCC(OC)OC)ccc2c1=O 1.45%
Cc1cc(OCC(=O)N2CCOCC2)ccc1NC(=O)C1CCCCC1 5.24%
NC(=O)COC(=O)c1ccccc1OCc1ccccc1 13.1%
O=C(OCC(=O)N1CCN(C(=O)c2ccco2)CC1)c1ccccc1OCc1ccccc1 7.24%
CC(c1ccccc1)n1c(-c2cccs2)nc2c(c(=O)c3ccccc3n2C)c1=O (centres undefined) 7.83%
CCOc1ccc(C(C(=O)Nc2ccc(F)cc2)N(C(=O)Cn2nnc3ccccc32)C2CC2)cc1 (centres undefined) 6.8%
CC1CCCCC12NC(=O)N(CC(=O)Nc1ccc(N3CCOCC3)cc1)C2=O (centres undefined) 22%
CC1CCC2(CC1)NC(=O)N(CC(=O)NC(=O)Nc1ccc3c(c1)OCCO3)C2=O (centres undefined) 2.34%
CC1CCCCN1CC(=O)Nc1ccc(N2CCCCCC2)cc1 (centres undefined) 37.6%
CC1CCC2(CC1)NC(=O)N(CC(=O)Nc1ccc3c(c1)CCC3)C2=O (centres undefined) -3.16%
O=C(CN1C(=O)C2C3C=CC(C3)C2C1=O)Nc1ccc(F)cc1 (centres undefined) -2.69%
O=C(CCN1C(=O)C2C3C=CC(C3)C2C1=O)Nc1ccc2c(c1)OCO2 (centres undefined) -8.11%
O=C(CN1C(=O)NC2(CCCCC2)C1=O)Nc1ccc(N2CCOCC2)cc1 29.2%
O=C(CN1CCCCC1)Nc1ccc(N2CCCCCC2)cc1 43.3%
Cc1cccn2cc(CCNS(=O)(=O)c3cccc([N+](=O)[O-])c3)nc12 -1.3%
COCCn1c(N)c(N(Cc2ccccc2)C(=O)c2ccc(C#N)cc2)c(=O)[nH]c1=O 1.64%
Cc1nn(C)c(Cl)c1C(=O)NC(C(=O)O)c1ccccc1 (centres undefined) -0.49%
O=C(O)CSc1nc2ccccc2n1-c1ccccc1 6.57%
C/C=C/Cn1c(Br)nc2c1c(=O)[nH]c(=O)n2C 6.95%
O=C1c2ccccc2-c2cccc(C(=O)N3CCN(C(=O)c4ccccc4)CC3)c21 2.37%
CC1=C(C(=O)N2CCOCC2)C(c2ccc(Br)cc2)NC(=S)N1c1ccccc1 (centres undefined) 1.22%
Nc1nonc1C(=Nc1ccc(Br)cc1)NO -2.77%
COc1ccc(NC(=S)N(Cc2ccc(C)cc2)Cc2ccccn2)cc1 4.2%
COc1ccc(-c2cc(C(F)(F)F)n3nc(C(=O)O)nc3n2)cc1 42.7%
NC(=O)CSc1nccn1Cc1ccc(Cl)cc1 -2.93%
CCN(c1ccc(NC(=O)COC(=O)c2cccs2)cc1)C(C)C 38.8%
O=C(COC(=O)c1cccs1)Nc1ccccc1 4.15%
CNC(=S)N1N=C(c2ccc(C)cc2)CC1c1ccc(Cl)cc1 (centres undefined) 5.37%
CCOc1[nH]n(-c2ccccc2)c(=O)c1C=Nc1ccc(F)cc1F 2.5%
CCOC(=O)N1CCN(C(=O)/C(=C/c2cccs2)NC(=O)c2cccs2)CC1 16.7%
CCn1c(=S)[nH]c2sc3c(c2c1=O)CCCCC3 3.46%
O=c1c2c3c(sc2[nH]c(=S)n1Cc1ccco1)CCC3 -4.17%
O=C(COC(=O)c1ccccc1OCc1ccc(Cl)cc1)NC1CC1 -0.6%
Cc1ccc(COc2ccsc2C(=O)O)cc1 -3.31%
O=C(O)c1sccc1OCc1ccccc1 -1.01%
COc1ccc(C(=O)CSc2n[nH]c(-c3ccncc3)n2)cc1[N+](=O)[O-] -7.99%
O=c1cc2c(=O)oc3cc(O)c(O)oc3c2c(O)c1O 33%
Cc1c(Br)c(=O)oc2c(Br)c(O)c(O)cc12 45.5%
Cc1ccc(C)c(NC(=O)CSc2nnc(-c3ccco3)o2)c1 1.4%
Cc1cccc(Nc2nnc(SC/C(O)=C(\C#N)c3nc4ccccc4[nH]3)s2)c1C -9.64%
Cc1cccc(Nc2nnc(SC/C(O)=C(\C#N)c3nc4ccccc4[nH]3)s2)c1 19.5%
COc1ccc(S(=O)(=O)N2CCOC2CNC(=O)C(=O)NCc2cccnc2)cc1C (centres undefined) 10.8%
CN(C)Cc1nc2c(c(=O)[nH]1)C(C)(C)Cc1ccccc1-2 -7.27%
CCn1c(=S)[nH]c2c(c1=O)C(C)(C)Cc1ccccc1-2 -1.93%
Cc1ccc(S(=O)(=O)c2nc(C)c3c(n2)CCC3)cc1 -1.17%
CCOC(=O)c1cnc(SCC(=O)Nc2cc(C(F)(F)F)ccc2N2CCOCC2)nc1N -15.2%
CC(=O)/C(C#N)=C1\NC(=O)C(Cc2ccccc2C)S1 (centres undefined) 23.4%
CC(=O)/C(C#N)=C1\NC(=O)C(Cc2cc(Cl)ccc2Cl)S1 (centres undefined) 45.6%
COCCCn1c(SCc2cc(=O)[nH]c3ccccc23)nnc1-c1ccco1 -2.38%
COCCSc1nnc(NC(=O)C2CC(=O)N(c3ccc(C)cc3)C2)s1 (centres undefined) 1.69%
O=C1C2CC=CCC2C(=O)N1c1cccc(OS(=O)(=O)c2ccc3ccccc3c2)c1 (centres undefined) 6.42%
CC(=O)Nc1ccc(S(=O)(=O)Oc2cccc(N3C(=O)C4CC=CCC4C3=O)c2)cc1 (centres undefined) 15.9%
CCOc1ccc(NC(=S)NNC(=S)Nc2cccc(C(F)(F)F)c2)cc1 -5.94%
O=C(NCc1ccco1)c1cc(-c2ccccn2)nc2ccccc12 6.45%
O=C(O)c1ccccc1Nc1ccc(OC(F)F)cc1 18.9%
Cc1ccc(S(=O)(=O)Nc2ccccc2C(=O)OC(C)C(=O)Nc2ccc3ccccc3c2)cc1[N+](=O)[O-] (centres undefined) -9.25%
COc1ccc(NC(=O)c2ccccc2NS(=O)(=O)c2ccc(C)cc2)c([N+](=O)[O-])c1 2.55%
COc1ccc(NC(=S)NNc2ccc([N+](=O)[O-])cc2S(=O)(=O)Nc2ccc(C)cc2C)cc1 4.17%
Cc1ccc(NC(=O)C(C)[n+]2ccccc2)cc1[N+](=O)[O-] (centres undefined) -17.4%
CCOC(=O)c1nn(-c2ccc(Br)cc2)cc1C(=O)c1cccc2ccccc12 2.03%
O=C(O)C12CC3CC(C1)CC(n1ncc(NCc4ccco4)c(Cl)c1=O)(C3)C2 1.68%
O=c1c(Cl)c(NCc2ccc(F)cc2)cnn1C12CC3CC(CC(C3)C1)C2 18.3%
O=C(O)Cc1ccc(Nc2cnn(C34CC5CC(CC(CC(=O)O)(C5)C3)C4)c(=O)c2Cl)cc1 23.1%
O=c1c(Cl)c(NCc2ccccc2)cnn1C12CC3CC(CC(C3)C1)C2 -15.7%
O=C(O)CC12CC3CC(C1)CC(n1ncc(NCc4ccccc4)c(Cl)c1=O)(C3)C2 8.41%
O=c1c(Cl)c(NCc2ccc(F)cc2Cl)cnn1C12CC3CC(CC(C3)C1)C2 -15.2%
O=C(O)CC12CC3CC(C1)CC(n1ncc(NCc4ccccc4Cl)c(Cl)c1=O)(C3)C2 23.6%
O=C(O)CC12CC3CC(C1)CC(n1ncc(NCc4ccco4)c(Cl)c1=O)(C3)C2 7.19%
COc1ccccc1N1CCN(C(=O)COc2ccc(Cl)cc2Br)CC1 1.89%
CCOC(=O)C1CCN(C(=O)Nc2ccc(OC(F)(F)F)cc2)CC1 7.03%
O=C(c1cc2cccc([N+](=O)[O-])c2oc1=O)N1CCOCC1 14.7%
CCOC(=O)c1c(C)[nH]c(C)c1C(=O)COC(=O)/C=C/c1cccc(C(F)(F)F)c1 -1.01%

— PubChem BioAssay AID1619 (SRMLSC, 2009)
